The term inhibition denotes the drop in the measured response relative to a control, in per cent.

Hit rate of the full screen: of about 220,000 compounds, about 570 (0.26%) were called active. No stated cut-off is given here; in the data, active means inhibition above about 29%; inactive means the rest. Only a selection was taken, and actives are over-represented in it overall.

27 molecules from PubChem BioAssay AID1510 (The Scripps Research Institute Molecular Screening Center, 2009) can be followed below.

For the assay, the target named is Sphingosine 1-phosphate receptor 4 (Homo sapiens) (UniProt O95977). Put plainly: blockers of human S1P4 receptor – cell-based, primary screen (AID 1510).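 Further: 0% = wells stimulated with agonist and 100% = vehicle wells without agonist.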 The note with it: S1P4-expressing cells, antagonist mode, reporter read-out; at 4.98 µM; active compounds read high.
Sphingosine 1-phosphate receptor 4 (Homo sapiens), sequence (O95977 whole entry, looked up): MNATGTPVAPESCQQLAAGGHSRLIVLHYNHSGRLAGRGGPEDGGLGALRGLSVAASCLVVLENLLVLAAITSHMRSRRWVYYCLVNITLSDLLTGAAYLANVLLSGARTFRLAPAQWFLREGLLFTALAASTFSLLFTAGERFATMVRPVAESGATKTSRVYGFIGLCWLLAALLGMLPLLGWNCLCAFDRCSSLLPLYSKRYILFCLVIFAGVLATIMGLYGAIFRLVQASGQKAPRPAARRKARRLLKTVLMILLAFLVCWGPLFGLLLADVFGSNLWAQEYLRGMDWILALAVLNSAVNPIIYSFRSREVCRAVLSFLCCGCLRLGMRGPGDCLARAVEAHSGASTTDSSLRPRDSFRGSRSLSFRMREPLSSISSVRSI
Regarding `COc1ccc(/C=N/NC(=O)Nc2ccc3nsnc3c2)c(OC)c1`, the inhibition is 9.36% (inactive).

As for `CCOC(=O)/C=C/C(=O)OCC(=O)NC(c1ccccc1)c1ccccc1`, the inhibition was 36.3% (active). The value for `CCc1ccc(S(=O)(=O)NCC(O)COc2ccc(OC)cc2)cc1` (configuration not stated) was 2% (inactive). The value for `O=C(CSc1nnnn1-c1ccc(O)cc1)c1ccc(F)cc1` was 6.46% (inactive); that for `CC(C)NC(=S)N1CCN(S(C)(=O)=O)CC1` was -10.4% (inactive); that for `O=C(O)CCC(=O)Nc1nc2ccc([N+](=O)[O-])cc2s1` was -2.95% (inactive).

Regarding `CCN(CC)S(=O)(=O)c1ccc(C)c(NC(=O)COc2ccc(Br)cc2Cl)c1`, the inhibition is -3.44% (inactive). On to `CN1C(=O)C(CC(=O)Nc2ccccc2)S/C1=N/c1nccs1` (configuration not stated), for which the inhibition is -20.3% (inactive). The value for `O=C(Nc1ccccc1)c1nnsc1S(=O)(=O)c1ccc(Cl)cc1` was 93.8% (active); that for `Cc1cc(C(C)(C)C)oc1C(=O)N(CC(=O)NC1CCCC1)Cc1ccc(Cl)cc1` was -6.52% (inactive); that for `COCc1cc(=O)oc2cc(NS(=O)(=O)c3ccc(C)cc3)ccc12` was 13.1% (inactive). The value for `COc1ccc(NC(=O)/C(Cl)=C(/Cl)S(=O)Cc2ccc(C)cc2)cn1` (configuration not stated) was 59.5% (active). For `COCCCN(C(=S)Nc1c(C)cc(C)cc1C)C(C)c1ccncc1` (configuration not stated), the inhibition is -9.1% (inactive). The value for `C/C(=N/O)c1ccc(N2C(=O)C3C4C=CC(C3C2=O)C2C3C(=O)N(c5ccc(/C(C)=N/O)cc5)C(=O)C3C42)cc1` (configuration not stated) was -4.36% (inactive); that for `O=C(NNC(=S)Nc1ccc(Br)cc1Cl)c1ccco1` was -12.4% (inactive); that for `O=C(Nc1ccc(F)cc1F)N1CCCN(CCOc2ccccc2)CC1` was 6.19% (inactive). Under `COc1ccc(NC(=O)c2cn(-c3ccccc3)nc2SC)cc1` stands -1.4% (inactive). Under `COCCCNC(=S)NNC(=O)C(O)(c1ccccc1)c1ccccc1` stands -8.87% (inactive). Consider `COc1ccc(C)c(Cn2c(-c3nonc3N)nc3ccccc32)c1`, for which the inhibition is -20.7% (inactive).

Consider `CCC(C)(C)NC(=O)C(c1ccc(O)cc1)N(C(=O)Cn1nnc2ccccc21)c1ccc(NC(C)=O)cc1` (configuration not stated), for which the inhibition is -9.34% (inactive). Turning to `O=C(CSc1ncn[nH]1)Nc1nc(-c2cccc([N+](=O)[O-])c2)cs1`, the inhibition was 0.29% (inactive). Regarding `Cc1ccc(OCCOCCOc2ccc(Br)cc2/C=N\NC(=O)c2ccncc2)cc1`, the inhibition is -17.4% (inactive). Under `O=C(Nc1ccccc1)N1CCN(C2c3ccccc3-c3ccccc32)CC1` stands -2.81% (inactive); under `Oc1ccc(-c2nncn2-c2ccccc2)cc1`, -11.3% (inactive). Turning to `O=C1c2cccc3cc(Br)cc(c23)C(=O)N1Nc1ccccc1`, the inhibition is -15.2% (inactive). Turning to `O=S1(=O)CCC(NC(=S)SCc2ccccc2Br)C1` (configuration not stated), the inhibition is -3.75% (inactive). Turning to `Cc1cccc(NC(=O)c2ccc([N+](=O)[O-])o2)c1`, the inhibition was 47.9% (active).
